Only some compounds are listed: those with a hit (about 5.4% of all), similar ones and a draw of the others.
MPTP block: mitochondrial permeability transition pore inhibitors, primary screen, biochemical, isolated mouse mitochondria, absorbance; Ca2+ swelling absorbance, 30 min; inhibition, % at 10 µM; actives 1.4% (n = 360,000); AID 602449, 2012;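 active = inhibition of 50% or more, scaled per plate between neutral and stimulator controls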;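 also: 0% = DMSO wells given calcium and 100% = 1 mM EGTA wells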
Calb FLC: C. albicans growth inhibition with fluconazole, primary screen, CaCi-2 strain, Alamar Blue fluorescence. C. albicans CaCi-2 (fluconazole-resistant clinical isolate) + fluconazole, 48 h. growth inhibition, % (no concentration beside the values). actives 0.57% (n = 300,000). AID 1979, 2009;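 active = growth inhibition above about 58% in most replicates, limit read from the data, passing the limit was not always enough; inconclusive = exactly half the replicates above a set limit; inactive = most replicates below a set limit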;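 also: all wells also contain fluconazole at 8 µg/ml as a sub-toxic cotreatment; 0% = median of DMSO wells and 100% = median of geldanamycin control wells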
Beta apoptosis: inhibitors of cytokine-induced beta cell apoptosis, primary screen, luminescence; AID 435005, 2010; actives 0.8% (n = 300,000); protection from apoptosis, % (no concentration beside the values); INS-1E cytokine-induced death, ATP luminescence, 48 h; percent of positive-control rescue, neutral wells zero;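 active = Every replicate reaches about 75%, or at least half do and their mean reaches it too, limit read from the data; inconclusive = At least half of replicates reach the limit but their mean does not; inactive = Under half of replicates reach the limit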;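 also: 0% = cytokine-treated negative control wells and 100% = positive control rescue; higher means more ATP so stronger rescue from cytokine killing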
CSC inhib: cancer stem cell viability inhibitors, primary screen, luminescence. cancer stem cell-like cells viability. inhibition, % at 7.5 µM. actives 1.1% (n = 300,000); in the data active = inhibition above about 75%; inconclusive = no clear call, values can overlap the other calls; tested in HMLE shEcad cells
Mdm2-MdmX inh: inhibitors of human Mdm2-MdmX association, primary screen, cell-based, luminescence, split luciferase, SaOS-2, uHTS. SaOS-2 split-luciferase Mdm2/MdmX complementation. inhibition, % at 8 µM. actives 3% (n = 330,000). AID 485346, 2010;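 active = inhibition of at least 50% at 8 µM in the primary screen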
SKKanGAS inh: S. pyogenes SKKanGAS growth inhibitors in kanamycin, primary screen, streptokinase expression inhibitor project, SKKanGAS strain, BacTiter-Glo luminescence; 6 h; inhibition, % at 7.5 µM; actives 1.3% (n = 300,000); AID 1662, 2009;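 active = mean replicate score, as percent of positive control median, at least 50; inconclusive = mean below 50 but one replicate at or above 50; inactive = mean and every replicate below 50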;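 also: strain carries kanamycin resistance gene driven by streptokinase promoter and grows in 40 µg/ml kanamycin; loss of luminescence reflects streptokinase promoter inhibition or plain growth inhibition; 0% = median of DMSO wells and 100% = positive control at its reference dose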
Mdm2-MdmX conf: Mdm2-MdmX complex disruptors, retested hits, confirmation, luminescence, single concentration; inhibition, % at 8 µM; Mdm2-MdmX binding, luminescent assay; AID 489028, 2010; actives 55% (n = 10,000); shares compounds with Mdm2-MdmX inh; in the data active = inhibition above about 40%
FLuc counter: full-length luciferase signal inhibition, confirmation, counter-screen for Mdm2/MdmX interaction inhibitor project, cell-based, single concentration, SaOS-2; shares compounds with Mdm2-MdmX inh; SaOS-2 full-length luciferase counterscreen, luminescence; inhibition, % at 8 µM; actives 77% (n = 6,200);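 active = mean inhibition at 8 µM reaching about 37%, which flags the compound as non-specific, limit read from the data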;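 also: p53-null SaOS-2 cells with luciferase driven by a doxycycline-inducible promoter; compound on cells about two nights before reading with doxycycline added after day one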
* marks the source's active call; other numbers are inactive results; ? = inconclusive; . = no result given.

SMILES	MPTP block	Calb FLC	Beta apoptosis	CSC inhib	Mdm2-MdmX inh	SKKanGAS inh	Mdm2-MdmX conf	FLuc counter
COc1ccc(CCNC(=S)Nc2cccc(C)c2C)cc1	-2	-4	4	-6	7	6	.	.
CC(C)(C)n1nnnc1C(c1ccc(C(F)(F)F)cc1)N(Cc1ccccc1)Cc1ccco1 (configuration not stated)	15	19	117*	-13	77*	-11	-4	.
O=C(O)CCCCCN1C(=O)/C(=C\c2cn(-c3ccccc3)nc2-c2cccs2)SC1=S	40	42	1	103*	51*	91*	29	.
COc1ccc2c(c1OC)C(=O)N1c3ccccc3C(=O)N(c3ccc(F)cc3)C21 (configuration not stated)	1	2	4	11	57*	-5	44*	89*
Cc1sc(NC(=O)c2cccs2)nc1-c1ccccc1	0	13	-1	14	17	5	.	.
Clc1cccc(Cl)c1Cn1cnc2c(N3CCCCCC3)ncnc21	2	17	20	50	79*	22	24	.
O=C(N[C@@H]1C/C=C\C[C@H](CC(=O)N(CCO)Cc2ccccc2)C(=O)N[C@@H](Cc2ccccc2)COC1=O)OCC1c2ccccc2-c2ccccc21	-1	.	1	40	93*	.	43*	59*
CC1(C)Cc2c(c(-c3ccco3)[nH]c(=O)c2C#N)CO1	1	-4	-7	-10	5	1	.	.
CCN1CCN(c2ccc(S(=O)(=O)N3CCCCC3)cc2NC(=O)c2ccc([N+](=O)[O-])o2)CC1	-2	-1	102*	8	53*	-7	28	.
COc1cc2c(cc1NC(=S)Nc1cccc3ccccc13)oc1ccccc12	0	-10	-4	-2	-14	12	.	.
O=Cc1ccc(-c2ccccc2C(=O)O)o1	-2	3	-1	-9	6	-8	.	.
Cc1cccn2c(=O)c3cc(C(=O)NC4CCCC4)c(=N)n(CC4CCCO4)c3nc12 (configuration not stated)	0	1	7	-8	23	1	.	.
Cc1nc(N2CCN(c3ccccn3)CC2)c2c(C)c(C(=O)Nc3c(C)cc(Br)cc3C)sc2n1	0	-5	4	0	59*	-12	30	.
CN(CC1CCCO1)S(=O)(=O)c1ccc(C(=O)Nc2nc(-c3ccccn3)cs2)cc1 (configuration not stated)	-2	.	104*	70	89*	.	80*	27
O=C(c1ccco1)N1CCN(C(=O)c2[nH]c(C(F)(F)F)nc2-c2ccccc2)CC1	0	.	.	.	.	.	.	.
Cc1ccc(CN(C)C(=O)CCNC(=O)c2ccc(Cl)cc2)o1	0	.	.	.	.	.	.	.
CCCCn1c(=O)n(CC(=O)NCc2ccc(C)cc2)c(=O)c2c1nc(CO)n2CCC	-1	-2	-2	-2	-11	8	.	.
CCN(CC)S(=O)(=O)c1cc(NC(=O)C2CCN(c3ncnc4sc(C)c(C)c34)CC2)ccc1Cl	11	6	19	2	90*	1	60*	49*
COc1ccc(S(=O)(=O)Nc2ccc(C)cc2)cc1OC	3	39	-5	-7	20	6	.	.
Cc1ccc(C(=O)O/N=C(\N)c2ccccc2)c(Cl)c1	2	-1	.	-8	80*	-4	58*	120*
COc1ccc(NS(=O)(=O)c2ccc3nc(COc4ccc(C#N)cc4)[nH]c3c2)cc1	-14	-6	4	9	21	19	.	.
CCSc1ncc(Cl)c(C(=O)N(Cc2ccc(N(C)C)cc2)C2CCS(=O)(=O)C2)n1 (configuration not stated)	-1	0	.	.	.	-1	.	.
Cc1ccc2cc(CN(CCCN(C)C)C(=S)NCc3ccccc3)c(=O)[nH]c2c1C	8	28	0	-2	55*	-4	31	.
CC(C)OC(=O)c1cc(C(=O)c2cc(Br)ccc2O)coc1=N	-1	-2	0	12	7	9	.	.
CCOc1cc(C=C(C(=O)OC)C(=O)OC)ccc1OCc1ccc([N+](=O)[O-])cc1	-3	.	56	-13	96*	.	75*	44*
SMILES	MPTP block	Calb FLC	Beta apoptosis	CSC inhib	Mdm2-MdmX inh	SKKanGAS inh	Mdm2-MdmX conf	FLuc counter
COCCCN=C1NN=C(c2cc(C)n(Cc3ccccc3Cl)c2C)CS1	4	1	0	-6	79*	8	76*	80*
CC(OC(=O)CCC(=O)c1ccc(F)cc1)C(=O)NC1CCCCC1C (configuration not stated)	-1	-8	-7	-15	24	15	.	.
O=c1c2ccccc2cnn1-c1ccc(Cl)cc1	0	1	-6	-7	-90	1	.	.
O=C(Nc1nc(-c2ccccn2)cs1)c1ccc(F)c(S(=O)(=O)N2CCOCC2)c1	-3	.	89*	.	76*	.	86*	26
CCOC(=O)CCc1c(C)n(CC)c2ncnn2c1=O	-1	13	-10	-4	11	-4	.	.
COc1ccc(-c2cc(=O)oc3cc(O)ccc23)cc1	0	7	-11	9	63*	9	46*	40*
CC1CCCN(c2ncnc3c2cnn3-c2ccc(Cl)cc2)C1 (configuration not stated)	0	-2	3	61	96*	-3	95*	42*
O=C1CC2(CCN(C(=O)c3ccccc3Br)CC2)Oc2ccccc21	-2	-4	2	-6	2	-7	.	.
CCOC(=O)C1CCN(CC(O)COCc2ccccc2)CC1 (configuration not stated)	-1	-2	-3	-4	1	8	.	.
CCOC(=O)c1nnn2c1nc(Nc1cccc(C(F)(F)F)c1)c1ccccc12	40	-3	58	10	82*	4	30	.
COc1ccc(CN(C)C(=O)C2CC(=O)N(c3ccc4c(c3)OCCO4)C2)c(OC)c1 (configuration not stated)	-1	.	-1	4	-3	.	.	.
CCc1cccc(CC)c1NC(=S)NCCc1c(C)[nH]c2ccc(C)cc12	0	-17	42	18	71*	10	51*	54*
COc1ccc(-c2ccc([C@H]3[C@H]4C=CC[C@@H](C)[C@@H]4C(=O)N3Cc3ccccc3)c(F)c2)cc1C	3	4	2	36	29	28	.	.
CCOc1ccc(-n2cc(C(=O)Nc3cccc(Cl)c3)c3cc(OC)c(OC)cc3c2=O)cc1	2	40	10	0	38	13	.	.
Cc1cc2c(cc1C)CSC(c1c(O)ccc3ccccc13)SC2	4	61	7	112*	75*	94*	37	57*
CC[N+]1=C(C)C(C)(C)c2cc(C)ccc21	3	-2	101*	?	81*	-2	62*	28
COc1cccc(/C=C2\SC(=S)N(CCCC(=O)N3CCCC3)C2=O)c1	0	-1	-34	-1	84*	4	46*	35
O=C(Nc1ccccc1)Nc1nc(-c2ccc(Cl)cc2)cs1	35	-3	-6	7	-7	-7	.	.
CS(=O)(=O)N(CC(=O)N/N=C/c1cccc2c1OCCO2)c1ccccc1Br	-7	-1	-4	-10	5	4	.	.

Compound activity as filed in PubChem BioAssay.
